According to PubChem BioAssay AID1159580 (chemical genetic matrix, 2015):
“And” between values parts separate entries of the source, which are not always exact repeats. Identical values can stand only once. The whole screen tested about 5,500 compounds, of which about 2,000 (36%) were called active. Not shown: some 18% with an inconclusive outcome. Rule as the data show it: active = normalized growth mostly below about 0.91 (no sharp cut-off); inconclusive = no clear call, values can overlap the other calls; inactive = mostly above about 0.92. The list shows a part of the results.

Test: chemical genetic growth profiling, strain panel (AID 1159580);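 also: tested at 20 µM; growth read once vehicle control cultures reached saturation at 30 °C; 1 = growth at the plate median or of vehicle wells; lower values mean less growth of the strain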
Details: S. cerevisiae deletion strains, growth OD

Measured: normalized growth

Oc1c(Cl)cc(Cl)c(Cl)c1Cc1c(O)c(Cl)cc(Cl)c1Cl
active: locus YAL021C, strain ccr4, active compounds read low 0.0649 | locus YAL026C, strain drs2, active compounds read low 0.0639 | locus YAL030W, strain snc1, active compounds read low 0.0572 | locus YBL061C, strain skt5, active compounds read low 0.0628 | locus YBR009C, strain hhf1, active compounds read low 0.0575 | locus YBR021W, strain FUR4, active compounds read low 0.0863 | locus YBR023C, strain chs3, active compounds read low 0.0623 | locus YBR171W, strain sec66, active compounds read low 0.0838 | locus YBR229C, strain ROT2, active compounds read low 0.0457 | locus YBR231C, strain swc5, active compounds read low 0.0612 | locus YBR279W, strain paf1, active compounds read low 0.0633 | locus YCL011C, strain gbp2, active compounds read low 0.0558 | locus YCL016C, strain dcc1, active compounds read low 0.0684 | locus YCL029C, strain bik1, active compounds read low 0.0602 | locus YCL061C, strain MRC1, active compounds read low 0.064 | locus YCL069W, strain vba3, active compounds read low 0.0605 | locus YCR088W, strain abp1, active compounds read low 0.0632 | locus YDL005C, strain med2, active compounds read low 0.0765 | locus YDL035C, strain GPR1, active compounds read low 0.0447 | locus YDL040C, strain nat1, active compounds read low 0.0596 | locus YDL074C, strain BRE1, active compounds read low 0.0681 | locus YDL101C, strain DUN1, active compounds read low 0.0525 | locus YDL185W, strain tfp1, active compounds read low 0.0761 | locus YDL192W, strain arf1, active compounds read low 0.0596 | locus YDR001C, strain nth1, active compounds read low 0.0623 | locus YDR069C, strain doa4, active compounds read low 0.0643 | locus YDR101C, strain arx1, active compounds read low 0.0573 | locus YDR137W, strain rgp1, active compounds read low 0.108 | locus YDR159W, strain sac3, active compounds read low 0.111 | locus YDR162C, strain NBP2, active compounds read low 0.0454 | locus YDR195W, strain ref2 0.126 | locus YDR297W, strain sur2, active compounds read low 0.0566 | locus YDR318W, strain mcm21, active compounds read low 0.0637 | locus YDR334W, strain swr1, active compounds read low 0.0669 | locus YDR335W, strain msn5, active compounds read low 0.061 | locus YDR388W, active compounds read low 0.0571 | locus YDR392W, strain spt3, active compounds read low 0.0734 | locus YDR502C, strain sam2, active compounds read low 0.0651 | locus YEL003W, strain gim4, active compounds read low 0.0558 | locus YEL037C, strain rad23, active compounds read low 0.0567 | locus YEL061C, strain CIN8 (second series), active compounds read low 0.0634 | locus YEL061C, strain CIN8, active compounds read low 0.0485 | locus YER015W, strain faa2, active compounds read low 0.065 | locus YER016W, strain bim1, active compounds read low 0.0638 | locus YER110C, active compounds read low 0.0729 | locus YER111C, strain swi4, active compounds read low 0.0725 | locus YER155C, strain BEM2 (second series), active compounds read low 0.0878 | locus YER155C, strain BEM2, active compounds read low 0.0604 | locus YER167W, strain BCK2, active compounds read low 0.0476 | locus YFR010W, strain ubp6, active compounds read low 0.0712 | locus YGL078C, strain dbp3, active compounds read low 0.108 | locus YGL086W, strain mad1, active compounds read low 0.0548 | locus YGL167C, strain pmr1, active compounds read low 0.0813 | locus YGL173C, strain kem1, active compounds read low 0.0685 | locus YGL227W, strain vid30, active compounds read low 0.0622 | locus YGL240W, strain doc1, active compounds read low 0.0737 | locus YGL248W, strain PDE1, active compounds read low 0.0447 | locus YGL253W, strain hxk2, active compounds read low 0.0537 | locus YGR135W, strain pre9, active compounds read low 0.0633 | locus YGR252W, strain gcn5, active compounds read low 0.179 | locus YHR013C, strain ard1, active compounds read low 0.108 | locus YHR027C, strain rpn1, active compounds read low 0.0624 | locus YHR030C, strain SLT2, active compounds read low 0.0509 and 0.0952 | locus YHR079C, strain IRE1 (second series), active compounds read low 0.0571 | locus YHR079C, strain IRE1, active compounds read low 0.137 | locus YHR094C, strain hxt1, active compounds read low 0.0585 | locus YHR129C, strain ARP1, active compounds read low 0.0547 | locus YHR142W, strain chs7, active compounds read low 0.0728 | locus YHR200W, strain rpn10, active compounds read low 0.0603 | locus YIL066C, strain RNR3, active compounds read low 0.0457 | locus YIL073C, strain SPO22, active compounds read low 0.0959 | locus YIL125W, strain kgd1, active compounds read low 0.0781 | locus YIR030C, strain dcg1, active compounds read low 0.0579 | locus YJL092W, strain hpr5, active compounds read low 0.0606 | locus YJL095W, strain BCK1 (second series), active compounds read low 0.0579 | locus YJL095W, strain BCK1, active compounds read low 0.0575 and 0.0959 | locus YJL115W, strain asf1, active compounds read low 0.0753 | locus YJL129C, strain trk1, active compounds read low 0.0909 | locus YJL134W, strain LCB3, active compounds read low 0.0469 | locus YJL154C, strain vps35, active compounds read low 0.0611 | locus YJL164C, strain tpk1, active compounds read low 0.0591 | locus YJL166W, strain qcr8, active compounds read low 0.0615 | locus YJL168C, strain set2, active compounds read low 0.0584 | locus YJL187C, strain SWE1 (second series), active compounds read low 0.0437 | locus YJR043C, strain POL32, active compounds read low 0.0543 | locus YJR066W, strain TOR1, active compounds read low 0.0109 | locus YKL009W, strain mrt4, active compounds read low 0.13 | locus YKL068W, active compounds read low 0.0876 | locus YKL085W, strain MDH1 (second series), active compounds read low 0.0638 | locus YKL085W, strain MDH1, active compounds read low 0.0638 | locus YKL160W, strain elf1, active compounds read low 0.0626 | locus YKL190W, strain CNB1, active compounds read low 0.0457 | locus YKR001C, strain vps1, active compounds read low 0.064 | locus YKR026C, strain gcn3, active compounds read low 0.063 | locus YKR091W, strain srl3, active compounds read low 0.058 | locus YLL001W, strain dnm1, active compounds read low 0.0618 | locus YLL026W, active compounds read low 0.0568 | locus YLL041C, strain sdh2, active compounds read low 0.0572 | locus YLR027C, strain aat2, active compounds read low 0.0557 | locus YLR039C, strain RIC1, active compounds read low 0.101 | locus YLR058C, strain SHM2, active compounds read low 0.0462 | locus YLR102C, strain apc9, active compounds read low 0.0599 | locus YLR113W, strain HOG1, active compounds read low 0.119 | locus YLR221C, strain rsa3, active compounds read low 0.064 | locus YLR258W, strain gsy2, active compounds read low 0.0646 | locus YLR262C, strain YPT6 (second series), active compounds read low 0.0785 | locus YLR262C, strain YPT6, active compounds read low 0.114 | locus YLR268W, strain sec22, active compounds read low 0.0689 | locus YLR320W, strain mms22, active compounds read low 0.0782 | locus YLR330W, strain CHS5, active compounds read low 0.0515 | locus YLR342W, strain FKS1 (second series), active compounds read low 0.0549 | locus YLR342W, strain FKS1, active compounds read low 0.0674 | locus YLR357W, strain rsc2, active compounds read low 0.132 | locus YLR370C, strain arc18, active compounds read low 0.0635 | locus YLR371W, strain rom2, active compounds read low 0.0617 | locus YLR384C, strain iki3, active compounds read low 0.0627 | locus YLR418C, strain cdc73, active compounds read low 0.102 | locus YML016C, strain PPZ1, active compounds read low 0.0443 | locus YML032C, strain rad52, active compounds read low 0.0719 | locus YML120C, strain ndi1, active compounds read low 0.0723 | locus YML124C, strain tub3, active compounds read low 0.0588 | locus YMR058W, strain fet3, active compounds read low 0.06 | locus YMR078C, strain ctf18, active compounds read low 0.0715 | locus YMR125W, strain sto1, active compounds read low 0.0705 | locus YMR129W, active compounds read low 0.0593 | locus YMR205C, strain PFK2, active compounds read low 0.0865 | locus YMR223W, strain ubp8, active compounds read low 0.064 | locus YMR231W, strain pep5, active compounds read low 0.0739 | locus YMR307W, strain GAS1, active compounds read low 0.095 | locus YNL067W, strain RPL9B, active compounds read low 0.0449 | locus YNL071W, strain lat1, active compounds read low 0.0618 | locus YNL183C, strain NPR1, active compounds read low -0.000219 | locus YNL209W, strain ssb2, active compounds read low 0.0615 | locus YNL233W, strain BNI4, active compounds read low 0.0507 | locus YNL248C, strain rpa49, active compounds read low 0.0739 | locus YNL250W, strain rad50, active compounds read low 0.232 | locus YNL271C, strain bni1, active compounds read low 0.0767 | locus YNL298W, strain CLA4, active compounds read low 0.0832 | locus YNL307C, strain MCK1, active compounds read low 0.0665 | locus YNL322C, strain KRE1 (second series), active compounds read low 0.0815 | locus YNR049C, strain mso1, active compounds read low 0.0574 | locus YNR052C, strain pop2, active compounds read low 0.0618 | locus YOL147C, strain pex11, active compounds read low 0.0569 | locus YOR001W, strain rrp6, active compounds read low 0.0782 | locus YOR061W, strain CKA2, active compounds read low 0.0448 | locus YOR069W, strain VPS5, active compounds read low 0.0463 | locus YOR070C, strain gyp1, active compounds read low 0.0582 | locus YOR080W, strain dia2, active compounds read low 0.0666 | locus YOR083W, strain WHI5, active compounds read low 0.065 | locus YOR106W, strain vam3, active compounds read low 0.0665 | locus YOR136W, strain idh2, active compounds read low 0.0719 | locus YOR144C, strain elg1, active compounds read low 0.0552 | locus YOR184W, strain ser1, active compounds read low 0.075 | locus YOR231W, strain MKK1, active compounds read low 0.112 | locus YOR265W, strain rbl2, active compounds read low 0.065 | locus YOR270C, strain vph1, active compounds read low 0.0914 | locus YOR290C, strain snf2, active compounds read low 0.0645 | locus YOR316C, strain cot1, active compounds read low 0.0584 | locus YPL051W, strain arl3, active compounds read low 0.0639 | locus YPL078C, strain atp4, active compounds read low 0.0652 | locus YPL106C, strain sse1, active compounds read low 0.1 | locus YPL240C, strain hsp82, active compounds read low 0.0579 | locus YPL256C, strain CLN2, active compounds read low 0.116 | locus YPR119W, strain clb2, active compounds read low 0.0624 | locus YPR141C, strain kar3, active compounds read low 0.0848 | locus YPR163C, strain tif3, active compounds read low 0.0697 | locus YPR167C, strain met16, active compounds read low 0.0631 | strain wtn01, active compounds read low 0.0656
